Inconclusive results are not listed. Active and inactive are the calls of the source. Unless noted, calls follow the shape of the dose curve; as a rule, active = well fitted curve in the direction sought with a large enough effect; inconclusive = small, poorly fitted or top-dose-only effect, or another doubt; inactive = no such curve, though single readings can be large; an effect the other way counts as inactive or inconclusive.
Assays:
[1] = qHTS Assay for Identification of Small Molecule Antagonists for NFkB Signaling Pathway. (AID 624479; calls by dose curve;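 also: pathway stimulated with TNF alpha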; also: potency is read from the fitted curve at half-maximal effect)
[2] = Cell Proliferation Assay against the TMD8 Cell Line (AID 651645); conditions: TMD8 DLBCL cell line proliferation/viability; at 46.1 µM (top of the series);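 also: cells exposed to compound for 48 h before reading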
Summary of the method: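 Luminescent ATP read-out (CellTiter-Glo, 15 min RT) after 48 h compound exposure of log-growing TMD8 cells at 37C; percent activity scaled between DMSO as 100% and 9.2 uM bortezomib final as 0%.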

[3] = Cell Proliferation Assay against the HBL1 Cell Line (AID 651646); conditions: HBL1 DLBCL cells; at 46.1 µM (top of the series);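 also: cells exposed to compound for 48 h before reading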
Summary of the method: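 500 log-phase HBL1 cells per well in phenol red-free RPMI with 5% FBS were treated with compounds for 48 h at 37 °C, 5% CO2. Viability was read by CellTiter-Glo luminescence, normalized to DMSO (100%) and 9.2 uM bortezomib final (0%).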

[4] = Cell Proliferation Assay against the TMD8 Cell Line (Caspase readout at 8 hrs) (AID 651713)
Summary of the method: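 Percent activity derived from Caspase-Glo signal, DMSO set to 0% and bortezomib (9.2 uM final) to 100%. TMD8 cells were exposed to compound for 8 h in RPMI with 5% FBS.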

[5] = Cytotoxicity counterscreen for NFkB agonists and antagonists (AID 624476);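 also: cells exposed to compound for 48 hours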; also: potency is read from the fitted curve at half-maximal effect
[6] = Cell Proliferation Assay against the TMD8 Cell Line (Caspase readout at 16 hrs) (AID 651712)
Summary of the method: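 TMD8 cells (500/well) in phenol-red-free RPMI with glutamine, 5% FBS, were exposed to compounds for 16 h at 37 °C. Caspase 3/7 activation was read by Caspase-Glo luminescence; percent activity normalised to DMSO (0%) and 9.2 uM bortezomib final (100%).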

[7] = qHTS Assay for Identification of Small Molecule Agonists for NFkB Signaling Pathway. (AID 624478);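 also: compounds tested together with TNF alpha at its EC50 of 10 pM; 0% is about no effect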
Summary of the method: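 Cells carrying an NFkB response element-driven beta-lactamase gene are co-treated with compound and 10 pM TNF alpha for 5 h, and reporter activity is then read as 460 and 530 nm fluorescence.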

SMILES | Potency [1] | viability (% of control) [2] [%] | viability, percent of control [3] [%] | Potency [4] | Potency [5] | Potency [6] | outcome [7]
COC(=O)Nc1ccc(-c2nc(N3CCOCC3)c3cnn(C4CCN(C(=O)OC)CC4)c3n2)cc1 | inactive | 32.2 | 51.1 | inactive | – | – | –
OCCn1cc(-c2ccc3c(c2)CCC3=NO)c(-c2ccncc2)n1 | inactive | 80.7 | 133 | inactive | inactive | inactive | –
CNC(=O)c1cc(COc2nnc(Nc3ccc(Cl)cc3)c3ccoc23)ccn1 | 26.6 µM (active) | 39.7 | 6.77 | – | – | – | –
CCCCOCCOc1nc(-c2ccc(C(=O)O)c(F)c2)sc1C | inactive | 98.4 | 84.4 | inactive | inactive | inactive | –
O=C(O)Cc1cccc(OCCCN(Cc2cccc(C(F)(F)F)c2Cl)CC(c2ccccc2)c2ccccc2)c1 | – | 8.71 | 12.9 | – | 26.4 µM (active) | – | –
Cc1ccc(C(=O)N(CCCN)[C@@H](c2nc3cc(Cl)ccc3c(=O)n2Cc2ccccc2)C(C)C)cc1 | – | 0.587 | 1.66 | – | 23.5 µM (active) | – | –
CC(O)=C(C#N)C(=O)Nc1ccc(C(F)(F)F)cc1 | 1.88 µM (active) | 43.6 | 56.6 | inactive | – | inactive | –
COc1ccc(CCN(C)CCCOc2ccc(S(=O)(=O)c3[nH]c4ccccc4c3C(C)C)cc2)cc1OC | – | 4.97 | 7.05 | – | – | – | inactive
COc1nc(C)cnc1NS(=O)(=O)c1cccnc1-c1ccc(-c2nnco2)cc1 | inactive | 116 | 92.3 | inactive | inactive | inactive | –
CN(C)CCCNC(=O)c1ccc(-c2cc(O)c3ncccc3c2)cc1 | inactive | 2.8 | 31 | – | – | – | –
CCCCCCCCCCCCCC(=O)N[C@H](CO)[C@H](O)c1ccc([N+](=O)[O-])cc1 | 29.8 µM (active) | 4.37 | 21.7 | inactive | – | – | –
CCCCn1c(=O)n(Cc2ccccc2F)c(=O)c2[nH]c(Cc3ccc(NC(C)=O)cc3)nc21 | 6.68 µM (active) | 5.19 | 4.28 | inactive | inactive | inactive | –

— PubChem BioAssay (NCATS)
